The values below come from PubChem BioAssay AID1259398 (Fisher Drug Discovery Resource Center, 2018).

Values joined by “and” are separate entries in the source; they are usually repeats but may differ in a detail not shown here. Equal values may be shown once. Among all 290,000 compounds or so, about 230 (0.079%) were called active. The sample holds actives, similar compounds and a random draw of the others, so the mix is not that of the screen. No stated cut-off is given here; in the data, active means inhibition above about 40%; inactive means the rest.

The target of the test is Cyclic GMP-AMP synthase (Homo sapiens) (UniProt Q8N884). Briefly: Primary biochemical luminescence assay for human cyclic GMP-AMP synthase inhibitors (AID 1259398).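 Further: 0% = vehicle reaction and 100% = reaction without DNA for no activity.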 The following applies: recombinant h-cGAS, ATP depletion, Kinase-Glo luminescence; at 12.5 µM; active compounds read high.
Cyclic GMP-AMP synthase (Homo sapiens), sequence (Q8N884 whole entry, looked up): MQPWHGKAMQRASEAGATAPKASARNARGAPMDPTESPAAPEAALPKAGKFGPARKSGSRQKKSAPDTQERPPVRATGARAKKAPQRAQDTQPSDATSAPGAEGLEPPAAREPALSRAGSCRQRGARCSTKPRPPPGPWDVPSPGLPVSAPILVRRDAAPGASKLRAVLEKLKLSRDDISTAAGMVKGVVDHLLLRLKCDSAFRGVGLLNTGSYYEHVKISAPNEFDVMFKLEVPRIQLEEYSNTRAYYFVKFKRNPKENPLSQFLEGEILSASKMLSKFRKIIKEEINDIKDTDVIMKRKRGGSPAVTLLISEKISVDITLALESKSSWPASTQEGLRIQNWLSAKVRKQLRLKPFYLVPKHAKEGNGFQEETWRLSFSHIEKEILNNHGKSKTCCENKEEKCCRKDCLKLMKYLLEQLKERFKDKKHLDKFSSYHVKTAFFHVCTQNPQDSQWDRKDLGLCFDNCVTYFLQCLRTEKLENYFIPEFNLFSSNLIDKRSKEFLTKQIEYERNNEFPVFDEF
Take `O=C(c1cc(Cn2ccc3ccccc32)[nH]n1)N1CCCC1c1nccs1` (stereo unspecified): the inhibition (in general, the drop in the measured response relative to a control, in per cent) was -1.07% (inactive). The value for `COc1cc2c(cc1OC)C(C(C)NS(=O)(=O)c1ccccc1)N(Cc1ccccc1F)CC2` (stereo unspecified) was -1.82% (inactive).

As to `Cc1csc(C2CCN(S(=O)(=O)c3ccc(F)cc3Cl)CC2)n1`, the inhibition is -7.52% (inactive). For `COc1cccc(-c2nn(Cc3ccccc3)c(=O)c3nc(C)sc23)c1`, the inhibition is -0.0493% (inactive). The value for `CN1CCn2nc(C(=O)NC(c3ccccc3)c3ccco3)cc2C1` (stereo unspecified) was -5.91% (inactive); that for `COc1cn(CC(=O)NCc2ccc3c(c2)OCO3)c(CSc2ncccn2)cc1=O` was -5.34% (inactive); that for `CN1C(=O)[C@]2(C)[C@H](c3ccccc31)[C@@H](C(N)=O)CN2C(=O)CC(C)(C)C` was -2.6% (inactive). Then `Cc1cccc(Cn2cccc2CN(Cc2ccc(F)cc2)C2CCCCC2)c1`, with -1.66% (inactive); and `N#CC1C(=N)SC(=N)C(C#N)C1c1ccco1` (stereo unspecified), with 53.9% (active). Then `Cc1ccc(-c2cc(C(=O)O)[nH]n2)c(C)c1`, with -5.69% (inactive); and `CCC(C(=O)N1CCN(C(C(=O)Nc2cccc(Cl)c2)C2CCCC2)CC1)c1ccccc1` (stereo unspecified), with -0.887% (inactive); and `Cc1cccc(C2SCC(=O)N2CC(=O)NCc2ccncc2)c1` (stereo unspecified), with -4.08% (inactive). As to `CCc1[nH]n(-c2ccc(Cl)c(Cl)c2)c(=O)c1C1=C([n+]2cccc(C)c2)C(=O)N(CC(C)C)C1=O`, the inhibition is -10.4% (inactive).

In the case of `C[N+](C)(CCCCCC[N+](C)(C)CCCN1C(=O)c2cccc3cccc(c23)C1=O)CCCN1C(=O)c2cccc3cccc(c23)C1=O`, the inhibition is 90.3% (active). Turning to `COCCCN(CC(=O)N(Cc1ccc2c(c1)OCO2)Cc1cccs1)C(=O)C1C[C@H]1c1ccccc1` (stereo partly specified), the inhibition was -8.64% (inactive). Then `COc1cccc(CN2CCCN(c3nc(Cc4ccccc4)nc4c3c(C)nn4-c3ccc(F)cc3)CC2)c1`, with -3.74% (inactive); and `O=C(C=Cc1ccc(Br)o1)NC1CCCCCC1`, with -5.99% (inactive). The value for `CS(=O)(=O)c1ccc(-c2ccc(NS(=O)(=O)c3cccs3)cc2)nn1` was -9.35% (inactive); that for `COc1cccc(CN2CCC(C(=O)NC(c3cccc(OC)c3)c3ccccn3)CC2)c1` (stereo unspecified) was -3.62% (inactive); that for `Cc1ccc(CSc2nc(=O)n(CCO)c3c2CCC3)cc1` was -6.25% (inactive).

For the compound `CC(=O)Nc1ccccc1N1C(=O)c2ccc(-c3nc4ccccc4c(=O)o3)cc2C1=O`, the inhibition was 0.929% (inactive). Then `CCOC(=O)c1sc(NC(=O)CCCl)c(C(=O)OCC)c1C`, with -5.41% (inactive); and `CC(C)CN(CC(C)C)C(=O)c1cccnc1Nc1cccc(C(F)(F)F)c1`, with -2.78% (inactive). The value for `N#CC(=C1NS(=O)(=O)c2ccccc21)c1nc2ccccc2n1Cc1ccccc1` was -6.01% (inactive); that for `Cc1cccc(-n2ccc3nc(N4CCCCC4)ncc3c2=O)c1` was -4.1% (inactive). The value for `NC(=O)C1CCCN1C(=O)NC(=O)CSc1ccccc1Cl` (stereo unspecified) was 20.8% (inactive). As for `COc1ccc(CCN(Cc2ccc(C)s2)C(=O)CN(CC2CCCO2)S(=O)(=O)c2c(C)cc(C)cc2C)cc1OC` (stereo unspecified), the inhibition was -7.86% (inactive). Then `CCC(C)(C)NC(=O)[C@H](CC(C)C)N1CC[C@@]2(CCCN2C(=O)CCC(C)=O)C1=O`, with 0.355% (inactive).

As to `COc1ccc(NS(=O)(=O)c2cc(C(=O)Nc3ccc(C)cc3)ccc2C)cc1`, the inhibition was -2.65% (inactive).

In the case of `CC(C)(CNC(=O)c1cc2cccc(F)c2o1)C1CCCCO1` (stereo unspecified), the inhibition was -5.71% (inactive). Regarding `COCCN(CCC(=O)N1CCC(Cc2ccccc2)CC1)c1nc(Cc2cccc(OC)c2)ns1`, the inhibition is -5.55% (inactive). Take `CN1CCN(C(=O)c2cc(COc3ccc(-n4cncn4)cc3)on2)CC1c1ccccc1` (stereo unspecified): the inhibition is -7.12% (inactive) and -3.64% (inactive). The value for `CN(Cc1nc2ccccc2n1C)C(=O)[C@H]1CCCO1` was -5.26% (inactive); that for `CCn1ncc(C(=O)N2CC[C@@H]3CN(S(C)(=O)=O)[C@@H]3C2)c1C` was -7.55% (inactive); that for `Cc1ncc(CN(C)CC2CCN(c3ccccc3)C2)[nH]1` (stereo unspecified) was -4.21% (inactive). Then `Cc1c(C(=O)N2CCc3[nH]nc(-c4ccccc4)c3C2)[nH]c2c(F)cccc12`, with -6.74% (inactive).
